Bioassay records as filed in PubChem BioAssay.
Many of the other results were omitted from the sample, so hits are more common in it than they were.
Chlamy TAG = inducers of triacylglycerol accumulation in Chlamydomonas reinhardtii algae | Chlamydomonas reinhardtii TAG, Nile Red fluorescence, 72 h | calls only at 10 µM (by protocol) | hit rate 0.84% among 44,000 | AID 1159537; call rule not given here;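 note: hits raise Nile Red signal meaning more stored TAG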
Active calls of the source: *.

CCCCn1c(C=O)nc2ccccc21 was read as Chlamy TAG inactive.
For C(#CCN1CCCCC1)COc1ccccc1 the results were Chlamy TAG active.
Screening CC(C)c1ccc(CN2CCN(C)CC2)cc1 returned Chlamy TAG active.
Screening CCOc1ccc(CN2CCN(c3ccccc3OC)CC2)cc1 returned Chlamy TAG active.
Screening CN1CCN(c2ccccc2[N+](=O)[O-])CC1 returned Chlamy TAG inactive.
`COc1ccc(N2CCN(Cc3ccc(Cl)c(Cl)c3)CC2)cc1` gave Chlamy TAG inactive.
Screening C=CCOc1ccccc1CN1CCN(c2ccccc2F)CC1 returned Chlamy TAG inactive.
`N/C(=N/[N+](=O)[O-])Nc1ccc(NC(=O)c2ccc(Cl)cc2)cc1` gave Chlamy TAG inactive.
`CCOc1ccccc1CN1CCN(c2ccccc2C)CC1` gave Chlamy TAG inactive.
CCc1ccc(CN2CCN(C(C)C)CC2)cc1 was read as Chlamy TAG inactive.
Clc1ccc(N2CCN(Cc3ccc4c(c3)OCO4)CC2)cc1 was read as Chlamy TAG active.
CN1CCN(Cc2ccsc2)CC1 was read as Chlamy TAG inactive.
`CCN1CCN(Cc2cccc(Br)c2)CC1` gave Chlamy TAG inactive.
CN(C)c1ccc(CN2CCN(c3ccc(F)cc3)CC2)cc1 was read as Chlamy TAG inactive.
Screening CCC(C)N1CCN(Cc2ccccc2)CC1 (centres undefined) returned Chlamy TAG inactive.
`COc1ccc(CN2CCN(c3ccc(F)cc3)CC2)cc1OC` gave Chlamy TAG inactive.
Screening C(#CCN1CCOCC1)COc1ccccc1 returned Chlamy TAG inactive.
`CN1CCN(c2ccc([N+](=O)[O-])c(N3CCCCC3)c2)CC1` gave Chlamy TAG active.
CN1CCN(c2ccc([N+](=O)[O-])cc2)CC1 was read as Chlamy TAG inactive.
`O=[N+]([O-])c1ccc(CN2CCN(c3ccc(Cl)cc3)CC2)cc1` gave Chlamy TAG inactive.
`O=c1c2ccccc2nc(/C=C/c2ccccc2[N+](=O)[O-])n1-c1ccccc1O` gave Chlamy TAG inactive.
For COc1ccc(CN2CCN(c3ccccc3)CC2)cc1O the results were Chlamy TAG inactive.
CC(C)N1CCN(Cc2cccn2C)CC1 was read as Chlamy TAG inactive.
`CCOc1ccc(CN2CCN(c3ccc(F)cc3)CC2)cc1` gave Chlamy TAG active.
CCOc1ccccc1CN1CCN(c2ccccc2OC)CC1 was read as Chlamy TAG inactive.
For Fc1ccc(CN2CCN(c3ccccc3Cl)CC2)cc1 the results were Chlamy TAG active.
`COc1ccc(CN2CCN(C)CC2)c(OC)c1` gave Chlamy TAG inactive.
For Oc1ccc(CN2CCN(c3ccccc3Cl)CC2)cc1 the results were Chlamy TAG active.
Screening COc1ccccc1N1CCN(Cc2ccccc2)CC1 returned Chlamy TAG inactive.
Cc1ccccc1N1CCN(Cc2ccc([N+](=O)[O-])cc2)CC1 was read as Chlamy TAG active.
Screening COc1cccc(CN2CCN(Cc3ccccc3)CC2)c1 returned Chlamy TAG inactive.
Screening Fc1ccc(CN2CCN(c3ccccc3)CC2)cc1Br returned Chlamy TAG inactive.
COc1cc(CN2CCN(Cc3ccccc3)CC2)cc(OC)c1 was read as Chlamy TAG active.
For COc1ccc(CN2CCN(CCO)CC2)cc1Br the results were Chlamy TAG inactive.
`CCc1ccc(CN2CCN(c3ccc([N+](=O)[O-])cc3)CC2)cc1` gave Chlamy TAG inactive.
`Cc1ccccc1N1CCN(Cc2ccc(N(C)C)cc2)CC1` gave Chlamy TAG inactive.
`CSc1ccc(CN2CCN(c3cc(C)ccc3C)CC2)cc1` gave Chlamy TAG inactive.
Screening CC1CN(C2CCN(C)CC2)CC(C)O1 (centres undefined) returned Chlamy TAG inactive.
For O=[N+]([O-])c1ccc(CN2CCN(c3ccccc3)CC2)cc1 the results were Chlamy TAG active.
Screening COc1ccc(N2CCN(Cc3ccc(Cl)cc3)CC2)cc1 returned Chlamy TAG active.
Screening Nc1ccc(Br)cc1C(=O)c1ccccc1F returned Chlamy TAG inactive.
Screening Cc1cccc(-n2c(/C=C/c3ccccc3)nc3ccccc3c2=O)c1 returned Chlamy TAG inactive.
`c1ccc2c(CN3CCCCCCC3)c[nH]c2c1` gave Chlamy TAG inactive.
`Fc1cccc(CN2CCN(c3cccc(Cl)c3)CC2)c1` gave Chlamy TAG inactive.
For Cc1ccc(CN2CCN(c3ccc(Cl)cc3)CC2)cc1 the results were Chlamy TAG inactive.
Cc1ccccc1N1CCN(Cc2ccc(Cl)cc2)CC1 was read as Chlamy TAG inactive.
COc1cc(CN2CCN(C)CC2)cc(OC)c1 was read as Chlamy TAG inactive.
For CN(C)c1ccc(CN2CCN(Cc3ccccc3)CC2)cc1 the results were Chlamy TAG inactive.
`CCOc1cc(CN2CCN(c3ccccc3C)CC2)ccc1O` gave Chlamy TAG inactive.
`CCN1CCN(c2ccc3nsnc3c2[N+](=O)[O-])CC1` gave Chlamy TAG inactive.
For COc1ccc(OC)c(CNCCc2cccc(F)c2)c1 the results were Chlamy TAG inactive.
Screening Cc1ccc(CN2CCN(c3ccccc3C)CC2)cc1 returned Chlamy TAG inactive.
COc1ccccc1N1CCN(Cc2ccc(N(C)C)cc2)CC1 was read as Chlamy TAG inactive.
CN(CC#CC(C)(O)C1CC1)C1CCCCC1 (centres undefined) was read as Chlamy TAG inactive.
Cc1ccc(N2CCN(CCc3ccccc3)CC2)cc1 was read as Chlamy TAG active.
O=C(O)c1cn(Cc2ccccc2)c2ccccc12 was read as Chlamy TAG inactive.
Screening COc1ccc(CNCCc2ccc(Cl)cc2)cc1C returned Chlamy TAG inactive.
CC(C)N1CCN(Cc2cccc(Br)c2)CC1 was read as Chlamy TAG inactive.
`COc1ccc(CN2CCN(c3cccc(OC)c3)CC2)cc1` gave Chlamy TAG inactive.
`N/C(=N/[N+](=O)[O-])Nc1ccc(NC(=O)Nc2ccccc2)cc1` gave Chlamy TAG inactive.
`CCc1ccc(CN2CCN(c3ccccc3OC)CC2)cc1` gave Chlamy TAG inactive.
Screening COc1ccc(C(=O)CCN(C)C)cc1F returned Chlamy TAG inactive.
Screening Cc1cccc(N2CCN(CCc3ccccc3)CC2)c1C returned Chlamy TAG inactive.
Screening CCCCOc1ccc(CN2CCN(CC)CC2)cc1 returned Chlamy TAG inactive.
For O=c1c2ccccc2nc(/C=C/c2ccc3c(c2)OCO3)n1-c1ccccc1Cl the results were Chlamy TAG inactive.
`CCOc1cc(CN2CCN(c3ccc(F)cc3)CC2)ccc1O` gave Chlamy TAG inactive.
`Cc1ccc(CN2CCN(C)CC2)cc1` gave Chlamy TAG inactive.
`CCc1ccc(CN2CCN(CCO)CC2)cc1` gave Chlamy TAG active.
`COc1ccccc1CNCCc1ccc(OC)c(OC)c1` gave Chlamy TAG inactive.
For CN1CCN(c2cc(N3CCCC3)ccc2[N+](=O)[O-])CC1 the results were Chlamy TAG inactive.
Screening O=c1c2ccccc2nc(/C=C/c2ccc(F)cc2)n1-c1ccc([N+](=O)[O-])cc1 returned Chlamy TAG inactive.
O=c1c2ccccc2nc(/C=C\c2ccc(Cl)cc2)n1-c1ccccc1 was read as Chlamy TAG inactive.
COc1ccc(N2CCN(Cc3cccc(Cl)c3Cl)CC2)cc1 was read as Chlamy TAG inactive.
For CN(C)c1ccc(CN2CCN(c3ccccc3Cl)CC2)cc1 the results were Chlamy TAG inactive.
`COc1ccccc1N1CCN(Cc2ccc(Br)cc2)CC1` gave Chlamy TAG inactive.
Screening CCc1ccc(CN2CCN(CC)CC2)cc1 returned Chlamy TAG active.
Screening Clc1cccc(N2CCN(Cc3ccccc3Cl)CC2)c1 returned Chlamy TAG inactive.
